What is called inhibition is the relative decrease from the control value, in per cent.

Where “and” joins values, the source holds several entries; their conditions need not be identical. Equal entries are not always repeated.

We go through five compounds from ChEMBL document CHEMBL1961873, “Compounds: GSK PKIS; Assays: Nanosyn kinase panel” (2012).

The target in assay [1] is Mast/stem cell growth factor receptor Kit (Homo sapiens) (UniProt P10721). Particulars: at 1 µM.
Assay [2] concerns Mast/stem cell growth factor receptor Kit (Homo sapiens), P10721 [D816V]. Particulars: at 0.1 µM.
For assay [3] the test system is unchanged. To be noted: at 1 µM.
For assay [4], the system named is Mast/stem cell growth factor receptor Kit (Homo sapiens), P10721 [T670I]. To be noted: at 0.1 µM.
The test system is the same in assay [5]. Particulars: at 1 µM.
Assay [6] relates to Mast/stem cell growth factor receptor Kit (Homo sapiens), P10721 [V560G]. To be noted: at 0.1 µM.
Assay [7] shares this test system. Particulars: at 1 µM.
The target in assay [8] is Tyrosine-protein kinase Lck (Homo sapiens) (UniProt P06239). To be noted: at 0.1 µM.
Assay [9] shares this target. Particulars: at 1 µM.
The target in assay [10] is Leukocyte tyrosine kinase receptor (Homo sapiens) (UniProt P29376). To be noted: at 0.1 µM.
For assay [11] the target is unchanged. To be noted: at 1 µM.
Assay [12] has as its target Tyrosine-protein kinase Lyn (Homo sapiens) (UniProt P07948). Particulars: at 0.1 µM.
Assay [13] shares this target. Particulars: at 1 µM.
Assay [14] shares this target. To be noted: at 0.1 µM. This is another data set of the same source.
Assay [15] shares this target. To be noted: at 1 µM. This is another data set of the same source.
Assay [16] concerns the target T1, Tyrosine-protein kinase Mer (Homo sapiens) (UniProt Q12866).
T1 sequence (whole entry): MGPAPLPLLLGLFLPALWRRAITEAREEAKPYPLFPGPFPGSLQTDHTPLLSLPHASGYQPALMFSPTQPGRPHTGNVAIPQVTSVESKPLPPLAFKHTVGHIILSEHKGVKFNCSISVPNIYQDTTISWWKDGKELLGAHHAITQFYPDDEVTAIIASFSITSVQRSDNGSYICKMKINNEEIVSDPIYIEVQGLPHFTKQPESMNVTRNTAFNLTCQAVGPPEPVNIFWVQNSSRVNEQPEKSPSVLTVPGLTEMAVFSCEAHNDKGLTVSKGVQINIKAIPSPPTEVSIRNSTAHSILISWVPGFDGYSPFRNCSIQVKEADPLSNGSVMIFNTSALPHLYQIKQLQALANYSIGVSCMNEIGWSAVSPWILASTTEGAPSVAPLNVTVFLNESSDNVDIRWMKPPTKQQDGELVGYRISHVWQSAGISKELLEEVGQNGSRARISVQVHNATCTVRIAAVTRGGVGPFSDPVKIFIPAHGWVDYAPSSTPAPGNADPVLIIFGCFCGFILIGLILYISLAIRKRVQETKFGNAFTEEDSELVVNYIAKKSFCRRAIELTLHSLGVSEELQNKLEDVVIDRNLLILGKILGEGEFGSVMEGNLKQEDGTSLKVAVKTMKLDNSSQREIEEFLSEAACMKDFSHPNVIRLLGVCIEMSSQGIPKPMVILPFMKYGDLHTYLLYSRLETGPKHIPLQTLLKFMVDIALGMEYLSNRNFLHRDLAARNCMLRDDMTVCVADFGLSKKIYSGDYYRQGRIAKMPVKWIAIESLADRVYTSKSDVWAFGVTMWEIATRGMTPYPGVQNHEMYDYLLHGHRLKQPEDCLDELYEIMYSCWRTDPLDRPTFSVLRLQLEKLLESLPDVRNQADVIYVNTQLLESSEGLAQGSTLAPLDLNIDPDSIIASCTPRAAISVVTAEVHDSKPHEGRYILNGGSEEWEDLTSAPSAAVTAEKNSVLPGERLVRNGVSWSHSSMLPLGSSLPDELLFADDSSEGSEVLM
To be noted: at 0.1 µM.

Assay [17] concerns the target T1, Tyrosine-protein kinase Mer (Homo sapiens). To be noted: at 1 µM.
The target of assay [18] is Hepatocyte growth factor receptor (Homo sapiens) (UniProt P08581). Particulars: at 0.1 µM.
Assay [19] has the same target. Particulars: at 1 µM.
Assay [20] deals with T2, Muscle, skeletal receptor tyrosine-protein kinase (Homo sapiens) (UniProt O15146).
T2 sequence (whole entry): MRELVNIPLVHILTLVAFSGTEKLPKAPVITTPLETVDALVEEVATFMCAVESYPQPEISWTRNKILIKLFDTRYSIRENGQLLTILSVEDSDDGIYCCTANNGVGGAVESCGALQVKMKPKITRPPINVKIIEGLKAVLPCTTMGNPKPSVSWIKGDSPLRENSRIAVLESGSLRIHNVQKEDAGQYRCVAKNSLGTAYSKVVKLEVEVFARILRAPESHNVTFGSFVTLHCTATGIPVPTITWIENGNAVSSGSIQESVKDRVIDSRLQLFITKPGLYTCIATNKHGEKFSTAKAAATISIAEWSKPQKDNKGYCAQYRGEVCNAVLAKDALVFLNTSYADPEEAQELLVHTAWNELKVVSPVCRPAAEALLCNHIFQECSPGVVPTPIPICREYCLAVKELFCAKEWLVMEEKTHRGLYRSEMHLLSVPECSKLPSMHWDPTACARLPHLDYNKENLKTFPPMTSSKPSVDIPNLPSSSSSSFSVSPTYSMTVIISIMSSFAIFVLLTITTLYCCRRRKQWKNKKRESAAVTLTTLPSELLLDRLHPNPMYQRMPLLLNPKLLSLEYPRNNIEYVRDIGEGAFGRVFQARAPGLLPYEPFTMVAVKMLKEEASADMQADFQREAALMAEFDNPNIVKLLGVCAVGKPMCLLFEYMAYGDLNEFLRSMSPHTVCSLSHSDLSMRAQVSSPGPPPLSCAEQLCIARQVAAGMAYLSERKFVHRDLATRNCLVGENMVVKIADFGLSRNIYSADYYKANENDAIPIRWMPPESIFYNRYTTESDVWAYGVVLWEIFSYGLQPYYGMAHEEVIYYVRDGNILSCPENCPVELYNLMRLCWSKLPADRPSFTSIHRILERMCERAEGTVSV
To be noted: at 0.1 µM.

Sequence of Tyrosine-protein kinase Lck (Homo sapiens) (P06239 2-509 limits assumed): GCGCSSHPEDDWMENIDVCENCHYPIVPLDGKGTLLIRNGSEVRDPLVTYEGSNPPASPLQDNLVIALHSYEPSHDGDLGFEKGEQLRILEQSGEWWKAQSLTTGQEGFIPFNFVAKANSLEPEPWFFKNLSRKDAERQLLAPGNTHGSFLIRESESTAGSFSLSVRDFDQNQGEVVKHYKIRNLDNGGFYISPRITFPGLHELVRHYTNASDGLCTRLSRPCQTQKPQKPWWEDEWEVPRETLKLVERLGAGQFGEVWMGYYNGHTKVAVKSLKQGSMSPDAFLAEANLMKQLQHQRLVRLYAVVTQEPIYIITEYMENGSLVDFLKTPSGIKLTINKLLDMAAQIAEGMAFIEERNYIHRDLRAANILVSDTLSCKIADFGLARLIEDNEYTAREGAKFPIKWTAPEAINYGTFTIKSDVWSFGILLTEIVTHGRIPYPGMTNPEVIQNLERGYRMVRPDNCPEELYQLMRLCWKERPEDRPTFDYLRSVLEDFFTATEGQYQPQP
Sequence of Hepatocyte growth factor receptor (Homo sapiens) (P08581 whole entry): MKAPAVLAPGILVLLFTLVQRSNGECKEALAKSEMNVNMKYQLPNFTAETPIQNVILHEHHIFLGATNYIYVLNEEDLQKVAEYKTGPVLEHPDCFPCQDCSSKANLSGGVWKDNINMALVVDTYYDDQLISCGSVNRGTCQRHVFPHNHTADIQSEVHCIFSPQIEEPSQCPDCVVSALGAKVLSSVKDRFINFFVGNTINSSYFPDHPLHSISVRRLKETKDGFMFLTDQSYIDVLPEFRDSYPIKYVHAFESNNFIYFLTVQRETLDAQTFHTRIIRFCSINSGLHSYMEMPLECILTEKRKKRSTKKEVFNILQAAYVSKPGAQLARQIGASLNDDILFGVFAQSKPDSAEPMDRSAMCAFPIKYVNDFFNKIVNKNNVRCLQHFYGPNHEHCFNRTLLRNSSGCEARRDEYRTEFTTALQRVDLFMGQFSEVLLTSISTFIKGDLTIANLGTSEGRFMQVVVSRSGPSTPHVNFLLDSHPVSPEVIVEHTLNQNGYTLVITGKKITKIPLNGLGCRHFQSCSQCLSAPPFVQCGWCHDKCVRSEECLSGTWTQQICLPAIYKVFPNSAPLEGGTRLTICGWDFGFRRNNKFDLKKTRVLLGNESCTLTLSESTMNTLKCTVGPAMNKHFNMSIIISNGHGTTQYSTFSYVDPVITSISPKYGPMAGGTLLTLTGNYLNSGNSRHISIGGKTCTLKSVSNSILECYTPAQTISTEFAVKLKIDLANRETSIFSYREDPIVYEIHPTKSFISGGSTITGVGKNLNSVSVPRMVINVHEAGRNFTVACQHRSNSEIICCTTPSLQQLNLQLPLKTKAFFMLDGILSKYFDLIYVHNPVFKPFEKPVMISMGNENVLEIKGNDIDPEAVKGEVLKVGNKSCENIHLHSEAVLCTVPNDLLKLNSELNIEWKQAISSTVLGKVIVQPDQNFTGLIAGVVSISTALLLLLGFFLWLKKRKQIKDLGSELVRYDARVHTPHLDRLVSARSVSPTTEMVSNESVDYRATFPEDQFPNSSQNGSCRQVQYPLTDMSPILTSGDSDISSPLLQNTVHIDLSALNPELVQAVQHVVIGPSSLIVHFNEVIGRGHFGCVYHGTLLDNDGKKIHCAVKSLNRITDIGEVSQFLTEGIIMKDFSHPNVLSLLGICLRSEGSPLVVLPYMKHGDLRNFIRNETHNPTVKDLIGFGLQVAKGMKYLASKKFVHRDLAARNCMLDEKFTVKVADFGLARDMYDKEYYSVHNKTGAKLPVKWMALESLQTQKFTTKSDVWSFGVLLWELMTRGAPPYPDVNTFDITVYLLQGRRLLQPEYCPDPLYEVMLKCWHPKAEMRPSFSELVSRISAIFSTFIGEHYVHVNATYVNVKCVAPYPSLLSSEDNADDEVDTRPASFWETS
Sequence of Tyrosine-protein kinase Lyn (Homo sapiens) (P07948 2-512 limits assumed): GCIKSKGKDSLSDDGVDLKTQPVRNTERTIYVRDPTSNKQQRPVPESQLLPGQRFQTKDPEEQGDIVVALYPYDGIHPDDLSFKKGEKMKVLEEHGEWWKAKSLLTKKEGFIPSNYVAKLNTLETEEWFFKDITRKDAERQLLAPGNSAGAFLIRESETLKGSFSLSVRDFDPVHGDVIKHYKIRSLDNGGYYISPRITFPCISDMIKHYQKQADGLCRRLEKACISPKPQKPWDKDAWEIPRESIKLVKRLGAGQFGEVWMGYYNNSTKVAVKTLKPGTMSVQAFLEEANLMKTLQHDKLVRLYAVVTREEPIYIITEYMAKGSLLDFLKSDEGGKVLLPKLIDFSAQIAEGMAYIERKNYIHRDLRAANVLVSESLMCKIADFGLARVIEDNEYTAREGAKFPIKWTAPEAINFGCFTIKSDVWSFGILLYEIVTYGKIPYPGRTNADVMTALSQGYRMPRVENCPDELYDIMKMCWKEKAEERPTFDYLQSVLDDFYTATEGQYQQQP
Sequence of Mast/stem cell growth factor receptor Kit (Homo sapiens), P10721 [D816V] (P10721 whole entry D816V): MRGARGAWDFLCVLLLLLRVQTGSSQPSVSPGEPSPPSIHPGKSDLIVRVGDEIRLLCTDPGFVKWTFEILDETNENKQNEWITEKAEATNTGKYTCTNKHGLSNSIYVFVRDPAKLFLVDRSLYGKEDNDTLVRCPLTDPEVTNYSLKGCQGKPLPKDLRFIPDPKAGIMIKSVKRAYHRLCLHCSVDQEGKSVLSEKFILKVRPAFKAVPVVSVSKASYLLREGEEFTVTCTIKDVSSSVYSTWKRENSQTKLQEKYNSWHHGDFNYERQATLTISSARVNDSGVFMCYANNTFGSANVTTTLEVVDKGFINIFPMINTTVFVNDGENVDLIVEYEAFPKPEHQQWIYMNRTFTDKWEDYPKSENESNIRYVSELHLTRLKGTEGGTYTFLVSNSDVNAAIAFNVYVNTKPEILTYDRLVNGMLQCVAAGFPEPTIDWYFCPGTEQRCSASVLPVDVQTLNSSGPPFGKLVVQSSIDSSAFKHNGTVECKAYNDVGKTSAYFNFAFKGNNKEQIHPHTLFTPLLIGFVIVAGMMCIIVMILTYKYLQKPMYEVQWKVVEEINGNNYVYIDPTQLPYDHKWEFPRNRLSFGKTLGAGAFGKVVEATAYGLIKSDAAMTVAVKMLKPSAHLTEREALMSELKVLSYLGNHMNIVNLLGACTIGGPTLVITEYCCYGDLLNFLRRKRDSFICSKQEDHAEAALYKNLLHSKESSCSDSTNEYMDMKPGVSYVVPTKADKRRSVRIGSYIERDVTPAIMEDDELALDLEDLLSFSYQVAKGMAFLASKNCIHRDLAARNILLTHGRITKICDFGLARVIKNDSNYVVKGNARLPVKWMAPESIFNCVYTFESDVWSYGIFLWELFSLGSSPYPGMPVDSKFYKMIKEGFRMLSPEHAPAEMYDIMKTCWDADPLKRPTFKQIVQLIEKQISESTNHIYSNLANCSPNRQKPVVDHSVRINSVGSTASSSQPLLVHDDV
Sequence of Mast/stem cell growth factor receptor Kit (Homo sapiens) (P10721 whole entry): as the sequence (P10721 whole entry D816V) above, with V816D counted along it
Sequence of Mast/stem cell growth factor receptor Kit (Homo sapiens), P10721 [V560G] (P10721 whole entry V560G): as the sequence (P10721 whole entry D816V) above, with V560G, V816D counted along it
Sequence of Mast/stem cell growth factor receptor Kit (Homo sapiens), P10721 [T670I] (P10721 whole entry T670I): as the sequence (P10721 whole entry D816V) above, with T670I, V816D counted along it
Sequence of Leukocyte tyrosine kinase receptor (Homo sapiens) (P29376 whole entry): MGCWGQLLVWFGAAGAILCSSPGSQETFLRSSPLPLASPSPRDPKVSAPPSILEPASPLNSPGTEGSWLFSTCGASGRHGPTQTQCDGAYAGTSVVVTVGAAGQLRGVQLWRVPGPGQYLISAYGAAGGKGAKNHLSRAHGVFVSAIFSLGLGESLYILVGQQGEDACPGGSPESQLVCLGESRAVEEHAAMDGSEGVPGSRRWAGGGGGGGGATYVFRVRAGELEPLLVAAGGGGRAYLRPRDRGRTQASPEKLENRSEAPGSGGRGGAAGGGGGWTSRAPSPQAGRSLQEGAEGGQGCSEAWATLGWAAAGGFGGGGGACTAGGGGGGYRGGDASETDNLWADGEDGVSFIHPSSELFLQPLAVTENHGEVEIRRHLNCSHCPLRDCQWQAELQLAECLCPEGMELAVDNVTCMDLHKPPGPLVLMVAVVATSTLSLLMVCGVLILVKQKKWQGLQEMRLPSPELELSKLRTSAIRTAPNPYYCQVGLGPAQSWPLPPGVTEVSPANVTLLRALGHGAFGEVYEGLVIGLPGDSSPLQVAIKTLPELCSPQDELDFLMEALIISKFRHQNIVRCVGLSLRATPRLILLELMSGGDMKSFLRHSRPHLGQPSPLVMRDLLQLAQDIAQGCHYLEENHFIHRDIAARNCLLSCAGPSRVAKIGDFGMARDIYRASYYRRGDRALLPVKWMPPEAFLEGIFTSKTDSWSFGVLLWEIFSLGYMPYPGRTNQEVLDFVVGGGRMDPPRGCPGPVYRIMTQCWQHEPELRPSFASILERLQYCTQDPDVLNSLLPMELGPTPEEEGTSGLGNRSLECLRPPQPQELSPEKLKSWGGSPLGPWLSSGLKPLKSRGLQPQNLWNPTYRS

Regarding `CN(c1ccc(NC(=O)NCCN2CCOCC2)cc1)c1ccnc(Nc2ccc(CS(C)(=O)=O)cc2)n1`, the inhibition in assay [1] is 94.2%; in assay [2], 2.49%; in assay [3] it was 4.98%; in assay [4], 21.6%; in assay [5], 73.6%; in [6], 57.2%. Further, the inhibition was 84.5% in [7]; 1.63% in assay [8]; 11% in assay [9]; 2.84% in assay [10]; 5.29% in assay [11]; 4.34% in [12]. Besides, the inhibition in assay [13] came to 14.9%; in assay [14] it was 2.19%; in assay [15], 13.6%; in [16], 1.6%; in assay [17] it was 6.28%; in assay [18], 3.89%. Besides, the results for the inhibition in [19] and in assay [20] were 41.4% and 3.78%, respectively.

Regarding `Nc1ncnc2occ(-c3ccc(NC(=O)Nc4cc(C(F)(F)F)ccc4F)cc3)c12`, the inhibition is 102% and 99.8% in assay [1]; 2.13% and -0.16% in assay [2]; 3.55% and 0.01% in assay [3]; 64.5% and 57% in assay [4]; 85.6% and 96% in assay [5]; 70.7% and 81.8% in assay [6]. In addition, the inhibition was 78.7% and 97.7% in [7]; 10.9% and 3.28% in [8]; 7.84% and 2.37% in assay [10]; 53.6% and 34% in assay [11]; 20.4% and 9.18% in assay [12]; 73.7% and 57.2% in assay [13]. Further, the inhibition was 17.2% and 6.3% in assay [14]; 70.5% and 53.6% in assay [15]; 4.87% and 1.22% in assay [16]; 34.7% and 21.6% in assay [17]; 11% and 2.19% in assay [18]; 29.8% and 11% in [19]. In addition, in [20], the inhibition is 87.2% and 84.2%.

As for `O=C(O[C@H]1CN[C@H](C#Cc2cc3ncnc(Nc4ccc5c(cnn5Cc5ccccc5)c4)c3s2)C1)N1CCOCC1`, the inhibition was 0.9% in assay [1]; -4.43% in assay [2]; -0.62% in assay [3]; -1.83% in assay [4]; -1.48% in assay [5]; -1.18% in assay [6]. The inhibition in [7] is -0.48%; in assay [8] it was 0.34%; in assay [9], 6.67%; in assay [10], 0.04%; in assay [11], -0.87%; in assay [12], 1.1%. The inhibition in [13] is 1.11%; in assay [14], 1.54%; in assay [15], 0.75%; in assay [16] it was 1.33%; in assay [17] it was 9.62%; in assay [18] it was 5.14%. The inhibition is 1.77% in [19] and 0.92% in assay [20].

With `COc1ccc2ncn(-c3cc(O[C@H](C)c4ccccc4C(F)(F)F)c(C(N)=O)s3)c2c1`, the inhibition is 14.7% in [1]; -1.17% in [2]; 2.71% in [3]; 1.09% in assay [4]; 3.92% in [5]; 0.71% in assay [6]. Also, the inhibition came to 2.83% in assay [7]; 0.65% in [8]; 2.2% in assay [9]; 0.48% in assay [10]; 1.97% in assay [11]; 0.92% in assay [12]. The inhibition in assay [13] was 1.75%; in [14] it was -0.04%; in assay [15], 1.72%; in [16], -0.24%; in [17], 2.59%; in [18], -3.32%. Further, the inhibition in [19] worked out at 0.66%; in [20], 3.55%.

Turning to `NS(=O)(=O)c1ccc(N/N=C2\C(=O)Nc3ccc(C(=O)NCc4ccncc4)cc32)cc1`, the inhibition in [1] worked out at 12.5%; in assay [2], 3.05%; in [3], 12.7%; in assay [4], 1.57%; in [5], 4.42%; in assay [6], 1.34%. The inhibition in assay [7] turned out to be 10.7%; in [8] it was 2.05%; in [9], 8.27%; in assay [10], 2.1%; in assay [11], 2.51%; in assay [12], 5.87%. Besides, the inhibition in assay [13] was 17.7%; in assay [14], 3.02%; in [15] it was 14.7%; in [16], 1.29%; in [17], 1.37%; in assay [18], 5.14%. In addition, the inhibition in [19] worked out at 13%; in [20], 9.84%.
